Laboratory results from the supplement of paper PMC10849652.
Of roughly 8,800 targets only a part is listed; those with a hit were picked by preference. About 0.5% of all pairs of compound and target were hits.

How the values were obtained:
Assay in all cases: log2 fold change, soluble protein after heating vs DMSO (PISA); higher = thermal stabilisation; K562 lysate, 10 uM; active = over 0.2 and 3.5 SD of the protein, either way, in both replicates (recomputed)
erlotinib = compound: C#Cc1cccc(Nc2ncnc3cc(OCCOC)c(OCCOC)cc23)c1 [erlotinib]
In short: (§1)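 Soluble protein was defined as the supernatant remaining after 21,000xg for 90 min, following pooling of heated aliquots and adjustment to 0.5% NP-40 at 4°C. Before that, crude K562 extract at 1 mg/mL protein in PBS pH 7.4 with 1 mM MgCl2 was treated with 10 μM compound for 30 min and heated for 3 min across 48°C-58°C. Quantification used TMTpro 16plex LC-MS/MS with channel sums equalised, and values are log-two fold changes in thermal stability relative to solvent controls from duplicates.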

[1] = compound: C/C(=N\NC(=O)C1=CC(=CC=C1)S(=O)(=O)N2CCOCC2)/C3=C(C=CC(=C3)Cl)O
In short: as §1

[2] = compound: C1=CC(=CC=C1C2=NC3=C(N2)C=C(C=C3)C(=O)N)OC4=CC=C(C=C4)Cl
In short: as §1

[3] = compound: C1=CC2=C(C=CC(=C2)/C=C\3/C(=O)NC(=NCC4=CC=CS4)S3)N=C1
In short: as §1

[4] = compound: C1=CC2=NC=CN=C2C=C1/C=C/3\C(=O)NC(=O)S3
In short: as §1

[5] = compound: C1=CC=C(C=C1)C2=NC(=C(N2)C3=CC=NC=C3)C4=CC(=C(C=C4)Cl)O
In short: as §1

[6] = compound: C1=CC=C2C(=C1)C3=NNC4=CC=CC(=C43)C2=O
In short: as §1

[7] = compound: C1CCN(C1)C(=O)NC2=CC=CC(=C2)NC3=NC=C(C(=N3)NCCC4=CN=CN4)Br
In short: as §1

[8] = compound: C1CN(CCC1(CC2=CC=C(C=C2)Cl)N)C3=NC=NC4=C3C=CN4
In short: as §1

IRAK-1-4 Inhibitor I = compound: C1COCCN1CCN2C3=CC=CC=C3N=C2NC(=O)C4=CC(=CC=C4)[N+](=O)[O-] [IRAK-1-4 Inhibitor I]
In short: as §1

Measured: log2 fold change

ASNS (UniProt P08243)
inactive: erlotinib 0.024 | [1] 0.067 | [2] -0.019 | [3] -0.007 | [4] 0.017 | [5] -0.023 | [6] -0.018 | [7] 0.016 | [8] 0.038 | IRAK-1-4 Inhibitor I 0.011

ALG8 (UniProt Q9BVK2)
Chain of UniProt Q9BVK2 (Q9BVK2 whole entry, looked up): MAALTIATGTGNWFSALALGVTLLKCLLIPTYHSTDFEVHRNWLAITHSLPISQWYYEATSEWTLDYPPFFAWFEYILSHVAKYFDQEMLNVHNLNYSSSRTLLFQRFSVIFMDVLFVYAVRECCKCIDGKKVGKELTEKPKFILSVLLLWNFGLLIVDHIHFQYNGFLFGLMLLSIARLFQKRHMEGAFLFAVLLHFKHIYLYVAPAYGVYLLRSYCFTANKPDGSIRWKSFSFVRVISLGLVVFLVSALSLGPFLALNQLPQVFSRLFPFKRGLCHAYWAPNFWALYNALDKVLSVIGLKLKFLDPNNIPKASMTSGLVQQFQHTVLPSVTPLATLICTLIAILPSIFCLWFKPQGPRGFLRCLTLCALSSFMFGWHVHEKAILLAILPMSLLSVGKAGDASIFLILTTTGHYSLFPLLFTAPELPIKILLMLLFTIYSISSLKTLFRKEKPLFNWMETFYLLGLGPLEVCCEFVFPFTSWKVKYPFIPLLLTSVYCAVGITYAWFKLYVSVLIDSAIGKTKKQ
inactive: erlotinib 0.022 | [1] -0.102 | [2] -0.082 | [3] 0.018 | [4] 0.016 | [5] -0.062 | [6] -0.001 | [7] 0.053 | [8] 0.012 | IRAK-1-4 Inhibitor I -0.007

ANKRD52 (UniProt Q8NB46)
Chain of UniProt Q8NB46 (Q8NB46 whole entry, looked up): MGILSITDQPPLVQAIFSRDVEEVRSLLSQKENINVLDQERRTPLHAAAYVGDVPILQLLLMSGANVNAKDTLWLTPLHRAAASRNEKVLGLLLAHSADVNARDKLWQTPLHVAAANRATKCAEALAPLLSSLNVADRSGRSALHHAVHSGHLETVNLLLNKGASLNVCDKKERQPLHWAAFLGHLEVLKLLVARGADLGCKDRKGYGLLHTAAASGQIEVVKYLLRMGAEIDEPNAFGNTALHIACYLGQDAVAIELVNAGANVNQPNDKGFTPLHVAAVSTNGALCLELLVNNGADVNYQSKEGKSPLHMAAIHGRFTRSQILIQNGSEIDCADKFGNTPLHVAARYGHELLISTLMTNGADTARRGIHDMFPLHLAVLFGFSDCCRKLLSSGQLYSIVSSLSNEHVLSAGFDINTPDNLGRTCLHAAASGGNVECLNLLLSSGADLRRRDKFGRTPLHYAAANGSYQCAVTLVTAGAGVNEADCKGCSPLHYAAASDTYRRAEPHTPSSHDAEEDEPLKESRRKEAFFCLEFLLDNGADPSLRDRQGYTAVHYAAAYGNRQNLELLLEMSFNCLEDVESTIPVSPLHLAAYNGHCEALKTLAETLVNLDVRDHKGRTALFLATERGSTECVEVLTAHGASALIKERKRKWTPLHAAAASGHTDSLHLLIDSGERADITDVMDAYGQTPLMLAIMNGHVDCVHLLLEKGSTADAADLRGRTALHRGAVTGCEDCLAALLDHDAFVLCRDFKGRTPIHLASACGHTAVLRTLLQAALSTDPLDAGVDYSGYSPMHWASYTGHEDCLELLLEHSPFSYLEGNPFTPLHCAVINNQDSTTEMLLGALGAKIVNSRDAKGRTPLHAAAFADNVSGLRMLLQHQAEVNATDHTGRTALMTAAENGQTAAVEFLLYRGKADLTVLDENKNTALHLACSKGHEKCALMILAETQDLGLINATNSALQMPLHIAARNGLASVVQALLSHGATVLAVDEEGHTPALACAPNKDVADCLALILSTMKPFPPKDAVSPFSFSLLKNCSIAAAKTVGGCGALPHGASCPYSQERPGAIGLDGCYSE
inactive: erlotinib 0.056 | [1] -0.288 | [2] 0.026 | [3] -0.011 | [4] 0.021 | [5] 0.013 | [6] -0.092 | [7] 0.008 | [8] 0.072 | IRAK-1-4 Inhibitor I 0.051

AMPD3 isoform 4 (UniProt Q01432)
Chain of UniProt Q01432 (Q01432 whole entry, looked up): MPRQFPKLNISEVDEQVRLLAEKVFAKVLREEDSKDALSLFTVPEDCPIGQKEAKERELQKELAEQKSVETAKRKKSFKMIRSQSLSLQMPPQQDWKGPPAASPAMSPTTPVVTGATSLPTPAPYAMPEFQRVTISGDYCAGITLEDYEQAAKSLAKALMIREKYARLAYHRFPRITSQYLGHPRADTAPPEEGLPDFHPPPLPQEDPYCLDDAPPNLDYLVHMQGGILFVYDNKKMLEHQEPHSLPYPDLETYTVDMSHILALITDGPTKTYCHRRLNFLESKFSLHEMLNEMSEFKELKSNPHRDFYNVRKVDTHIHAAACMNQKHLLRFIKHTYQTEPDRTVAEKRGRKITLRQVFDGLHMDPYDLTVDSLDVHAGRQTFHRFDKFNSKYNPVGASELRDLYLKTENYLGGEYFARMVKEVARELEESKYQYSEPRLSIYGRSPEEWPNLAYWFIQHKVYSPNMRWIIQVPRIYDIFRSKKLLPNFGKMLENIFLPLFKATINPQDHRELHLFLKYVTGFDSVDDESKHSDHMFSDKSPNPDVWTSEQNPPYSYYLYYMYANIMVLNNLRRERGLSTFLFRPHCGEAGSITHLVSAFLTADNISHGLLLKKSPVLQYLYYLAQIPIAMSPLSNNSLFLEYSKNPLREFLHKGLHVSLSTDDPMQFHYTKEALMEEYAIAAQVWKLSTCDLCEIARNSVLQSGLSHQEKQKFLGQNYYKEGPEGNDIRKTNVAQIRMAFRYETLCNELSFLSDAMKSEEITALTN
inactive: erlotinib 0 | [1] 0.048 | [2] 0.031 | [3] 0.007 | [4] -0.072 | [5] -0.004 | [6] 0.027 | [7] -0.002 | [8] -0.002 | IRAK-1-4 Inhibitor I 0.015

ABI1 isoform 9 (UniProt Q8IZP0)
inactive: erlotinib -0.014 | [1] -0.003 | [2] 0.025 | [3] 0.01 | [4] -0.007 | [5] 0.009 | [6] -0.014 | [7] 0.006 | [8] 0.004 | IRAK-1-4 Inhibitor I -0.021

AKR1C3 (UniProt P42330)
active: [5] 0.3
inactive: erlotinib 0.002 | [1] 0.023 | [2] -0.1 | [3] 0.029 | [4] 0.008 | [6] 0.024 | [7] 0.05 | [8] 0.029 | IRAK-1-4 Inhibitor I -0.017

ANKRD27 (UniProt Q96NW4)
inactive: erlotinib 0.087 | [1] -0.025 | [2] 0.07 | [3] 0.04 | [4] -0.033 | [5] 0.02 | [6] -0.094 | [7] -0.036 | [8] 0 | IRAK-1-4 Inhibitor I 0.014

ALKBH4 (UniProt Q9NXW9)
inactive: erlotinib 0.014 | [1] -0.073 | [2] 0.026 | [3] -0.011 | [4] 0.017 | [5] -0.052 | [6] -0.069 | [7] 0 | [8] 0.019 | IRAK-1-4 Inhibitor I 0.003

ACBD6 (UniProt Q9BR61)
inactive: erlotinib 0.013 | [1] -0.059 | [2] 0.029 | [3] 0.024 | [4] -0.032 | [5] -0.014 | [6] -0.075 | [7] -0.044 | [8] -0.01 | IRAK-1-4 Inhibitor I 0.019

ACSL4 (UniProt O60488)
Chain of UniProt O60488 (O60488 whole entry, looked up): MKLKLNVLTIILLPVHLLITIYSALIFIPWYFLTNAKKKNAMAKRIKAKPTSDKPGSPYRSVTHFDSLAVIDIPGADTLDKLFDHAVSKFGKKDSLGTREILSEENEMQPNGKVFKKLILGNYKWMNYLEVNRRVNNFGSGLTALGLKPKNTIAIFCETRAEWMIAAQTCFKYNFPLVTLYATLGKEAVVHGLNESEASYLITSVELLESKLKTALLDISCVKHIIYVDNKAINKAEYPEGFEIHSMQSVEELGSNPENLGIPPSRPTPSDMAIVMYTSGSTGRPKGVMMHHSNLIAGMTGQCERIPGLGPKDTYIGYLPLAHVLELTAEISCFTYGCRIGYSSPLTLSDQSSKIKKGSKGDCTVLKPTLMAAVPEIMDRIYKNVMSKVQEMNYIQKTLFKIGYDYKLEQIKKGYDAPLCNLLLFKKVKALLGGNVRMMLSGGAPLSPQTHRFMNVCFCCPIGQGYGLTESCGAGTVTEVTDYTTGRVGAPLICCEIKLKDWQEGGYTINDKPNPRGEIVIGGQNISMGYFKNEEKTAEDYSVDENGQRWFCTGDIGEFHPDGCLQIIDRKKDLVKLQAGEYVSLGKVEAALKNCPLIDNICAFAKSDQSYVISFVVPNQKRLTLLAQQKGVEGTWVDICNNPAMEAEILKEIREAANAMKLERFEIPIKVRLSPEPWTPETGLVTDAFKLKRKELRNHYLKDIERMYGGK
inactive: erlotinib 0.004 | [1] -0.074 | [2] -0.053 | [3] 0.062 | [4] 0.022 | [5] -0.014 | [6] -0.032 | [7] -0.065 | [8] -0.007 | IRAK-1-4 Inhibitor I 0.04

APOB (UniProt P04114)
inactive: erlotinib -0.028 | [1] -0.001 | [2] -0.032 | [3] -0.029 | [4] -0.021 | [5] 0 | [6] -0.055 | [7] -0.067 | [8] 0.015 | IRAK-1-4 Inhibitor I 0.097

AGPS (UniProt O00116)
inactive: erlotinib 0.033 | [1] -0.086 | [2] -0.014 | [3] 0.037 | [4] 0.019 | [5] -0.039 | [6] -0.082 | [7] -0.034 | [8] 0.015 | IRAK-1-4 Inhibitor I 0.023

AIFM2 (UniProt Q9BRQ8)
inactive: erlotinib -0.094 | [1] 0 | [2] 0.224 | [3] 0.071 | [4] -0.117 | [5] 0.117 | [6] 0.068 | [7] -0.025 | [8] 0.018 | IRAK-1-4 Inhibitor I -0.01

ADAM17 (UniProt P78536)
inactive: erlotinib 0.021 | [1] -0.013 | [2] 0.017 | [3] 0.023 | [4] -0.023 | [5] 0.044 | [6] -0.115 | [7] 0.052 | [8] -0.093 | IRAK-1-4 Inhibitor I 0.04

AP4B1 (UniProt Q9Y6B7)
inactive: erlotinib 0.021 | [1] -0.038 | [2] 0.016 | [3] 0.096 | [4] 0.038 | [5] 0.019 | [6] -0.022 | [7] -0.018 | [8] 0.188 | IRAK-1-4 Inhibitor I 0.013

AFF1 isoform 2 (UniProt P51825)
inactive: erlotinib -0.001 | [1] -0.085 | [2] 0.027 | [3] 0.071 | [4] -0.068 | [5] -0.007 | [6] -0.041 | [7] -0.002 | [8] 0.005 | IRAK-1-4 Inhibitor I 0.021

ANP32E (UniProt Q9BTT0)
Chain of UniProt Q9BTT0 (Q9BTT0 whole entry, looked up): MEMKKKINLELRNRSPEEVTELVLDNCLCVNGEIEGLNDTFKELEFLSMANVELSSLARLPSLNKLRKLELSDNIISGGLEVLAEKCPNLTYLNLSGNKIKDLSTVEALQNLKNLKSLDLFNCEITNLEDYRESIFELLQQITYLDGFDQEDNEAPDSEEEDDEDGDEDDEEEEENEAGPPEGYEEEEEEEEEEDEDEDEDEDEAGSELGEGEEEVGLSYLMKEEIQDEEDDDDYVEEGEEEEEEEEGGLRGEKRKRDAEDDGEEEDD
inactive: erlotinib 0.006 | [1] -0.006 | [2] 0.016 | [3] -0.021 | [4] 0.012 | [5] -0.004 | [6] -0.065 | [7] -0.025 | [8] 0.011 | IRAK-1-4 Inhibitor I 0.023

AGTPBP1 (UniProt Q9UPW5)
inactive: erlotinib -0.033 | [1] -0.084 | [2] 0.027 | [3] -0.029 | [4] 0.042 | [5] -0.053 | [6] -0.039 | [7] -0.017 | [8] 0.005 | IRAK-1-4 Inhibitor I 0.022

APAF1 (UniProt O14727)
inactive: erlotinib 0.005 | [1] 0.084 | [2] -0.054 | [3] 0.019 | [4] -0.016 | [5] -0.029 | [6] -0.003 | [7] 0.022 | [8] 0.015 | IRAK-1-4 Inhibitor I -0.021

ABCC5 (UniProt O15440)
inactive: erlotinib 0.059 | [1] -0.581 | [2] 0.057 | [3] -0.028 | [4] -0.127 | [5] -0.112 | [6] -0.248 | [7] -0.038 | [8] 0.072 | IRAK-1-4 Inhibitor I -0.067

ASB6 (UniProt Q9NWX5)
inactive: erlotinib 0.038 | [1] -0.311 | [2] 0.04 | [3] -0.094 | [4] -0.005 | [5] 0.06 | [6] 0.092 | [7] -0.053 | [8] 0.327 | IRAK-1-4 Inhibitor I 0.002

ACAA1 (UniProt P09110)
Chain of UniProt P09110 (P09110 whole entry, looked up): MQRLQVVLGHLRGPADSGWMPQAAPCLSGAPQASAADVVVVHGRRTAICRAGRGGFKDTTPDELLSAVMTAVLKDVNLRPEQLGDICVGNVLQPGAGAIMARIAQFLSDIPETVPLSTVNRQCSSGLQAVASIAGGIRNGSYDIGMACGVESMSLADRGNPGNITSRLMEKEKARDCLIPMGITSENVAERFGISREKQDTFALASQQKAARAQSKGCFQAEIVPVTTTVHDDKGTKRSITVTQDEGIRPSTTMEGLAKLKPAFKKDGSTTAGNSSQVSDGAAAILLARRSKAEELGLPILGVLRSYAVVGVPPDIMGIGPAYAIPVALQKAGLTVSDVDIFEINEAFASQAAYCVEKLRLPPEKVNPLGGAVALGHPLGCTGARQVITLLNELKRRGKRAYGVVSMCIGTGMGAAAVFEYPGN
inactive: erlotinib 0.03 | [1] -0.455 | [2] 0.041 | [3] 0.015 | [4] 0.03 | [5] -0.036 | [6] 0.016 | [7] 0.014 | [8] -0.024 | IRAK-1-4 Inhibitor I -0.006

ANXA11 (UniProt P50995)
Chain of UniProt P50995 (P50995 whole entry, looked up): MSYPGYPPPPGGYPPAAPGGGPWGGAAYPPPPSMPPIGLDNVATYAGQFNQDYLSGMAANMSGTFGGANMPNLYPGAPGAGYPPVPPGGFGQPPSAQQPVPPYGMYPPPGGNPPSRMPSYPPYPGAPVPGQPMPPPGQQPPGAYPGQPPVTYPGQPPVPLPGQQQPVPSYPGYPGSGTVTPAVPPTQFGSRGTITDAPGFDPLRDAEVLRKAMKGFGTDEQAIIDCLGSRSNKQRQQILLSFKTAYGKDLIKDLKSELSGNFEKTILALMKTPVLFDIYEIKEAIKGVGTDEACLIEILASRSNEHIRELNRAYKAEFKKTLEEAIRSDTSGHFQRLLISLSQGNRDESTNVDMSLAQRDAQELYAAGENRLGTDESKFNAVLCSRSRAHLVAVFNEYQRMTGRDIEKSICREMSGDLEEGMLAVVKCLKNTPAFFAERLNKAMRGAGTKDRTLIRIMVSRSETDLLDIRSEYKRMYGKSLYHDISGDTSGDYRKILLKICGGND
inactive: erlotinib 0.015 | [1] 0.031 | [2] 0.025 | [3] -0.022 | [4] 0.017 | [5] -0.079 | [6] -0.016 | [7] 0.011 | [8] 0.033 | IRAK-1-4 Inhibitor I 0.006

ABHD12 isoform 2 (UniProt Q8N2K0)
Chain of UniProt Q8N2K0 (Q8N2K0 whole entry, looked up): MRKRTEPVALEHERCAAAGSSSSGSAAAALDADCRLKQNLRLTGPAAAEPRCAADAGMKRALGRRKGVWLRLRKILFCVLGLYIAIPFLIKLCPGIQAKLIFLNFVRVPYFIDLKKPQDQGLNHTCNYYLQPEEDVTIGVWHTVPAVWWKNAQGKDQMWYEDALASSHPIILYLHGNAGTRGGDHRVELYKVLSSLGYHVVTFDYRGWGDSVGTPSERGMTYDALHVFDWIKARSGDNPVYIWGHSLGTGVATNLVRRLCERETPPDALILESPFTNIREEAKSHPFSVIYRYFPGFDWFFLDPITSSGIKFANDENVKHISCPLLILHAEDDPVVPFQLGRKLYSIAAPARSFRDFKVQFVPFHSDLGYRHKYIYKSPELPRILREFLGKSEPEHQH
inactive: erlotinib -0.027 | [1] -0.031 | [2] -0.062 | [3] 0.074 | [4] 0.037 | [5] -0.064 | [6] 0 | [7] -0.03 | [8] 0.048 | IRAK-1-4 Inhibitor I 0.014

ALDH6A1 (UniProt Q02252)
inactive: erlotinib -0.03 | [1] 0.064 | [2] -0.04 | [3] -0.068 | [4] -0.179 | [5] 0.043 | [6] -0.031 | [7] -0.022 | [8] 0.015 | IRAK-1-4 Inhibitor I 0.024

AMMECR1 (UniProt Q9Y4X0)
Chain of UniProt Q9Y4X0 (Q9Y4X0 whole entry, looked up): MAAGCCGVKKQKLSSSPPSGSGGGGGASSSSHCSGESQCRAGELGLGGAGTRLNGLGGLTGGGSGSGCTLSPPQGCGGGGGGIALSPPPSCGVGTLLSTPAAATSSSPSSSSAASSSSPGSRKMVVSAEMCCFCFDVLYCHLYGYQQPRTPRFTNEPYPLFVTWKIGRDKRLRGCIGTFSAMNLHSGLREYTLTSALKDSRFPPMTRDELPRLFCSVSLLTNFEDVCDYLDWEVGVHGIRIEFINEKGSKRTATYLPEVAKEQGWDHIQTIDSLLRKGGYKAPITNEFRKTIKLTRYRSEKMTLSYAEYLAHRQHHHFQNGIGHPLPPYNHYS
inactive: erlotinib 0.007 | [1] 0.003 | [2] 0.019 | [3] -0.045 | [4] 0.004 | [5] -0.009 | [6] -0.001 | [7] 0.009 | [8] 0.019 | IRAK-1-4 Inhibitor I 0.002

ALG3 (UniProt Q92685)
inactive: erlotinib 0.19 | [1] -0.117 | [2] -0.12 | [3] -0.037 | [4] 0.056 | [5] -0.016 | [6] -0.182 | [7] -0.103 | [8] -0.037 | IRAK-1-4 Inhibitor I 0.019

ARL1 (UniProt P40616)
inactive: erlotinib 0.006 | [1] -0.212 | [2] 0.037 | [3] -0.022 | [4] -0.03 | [5] -0.013 | [6] -0.018 | [7] -0.046 | [8] 0.025 | IRAK-1-4 Inhibitor I 0.053

ACTBL2 (UniProt Q562R1)
inactive: erlotinib -0.037 | [1] -0.163 | [2] 0.02 | [3] 0.043 | [4] 0.118 | [5] 0.004 | [6] 0.024 | [7] 0.064 | [8] 0.109 | IRAK-1-4 Inhibitor I -0.006

AMDHD2 isoform 3 (UniProt Q9Y303)
inactive: erlotinib -0.013 | [1] -0.045 | [2] 0.06 | [3] -0.038 | [4] 0.028 | [5] -0.01 | [6] -0.003 | [7] 0.022 | [8] 0.044 | IRAK-1-4 Inhibitor I 0.018
